The values below come from PubChem BioAssay (Tox21).

Each structure is given as a SMILES string. Unmarked numbers belong to inactive results. Records with an inconclusive call do not appear. Activity calls are given as the source filed them. Unless noted, the call rests on the fitted dose curve; in most records, active means well fitted curve in the direction sought with a large enough effect in the repeat runs; inconclusive means weak or mixed curves; inactive means no such curve, though single readings can be large; an effect the other way counts as inactive or inconclusive.

The nature of assay [1]: qHTS assay to identify small molecule agonists of the hypoxia (HIF-1) signaling pathway - cell viability counter screen (AID 1224844; calls by dose curve; further: on the % scale 0 is the no-effect control and ±100 the full control effect; nearly all actives have a fitted effect of over 50% in size). An outline of the steps: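 Cytotoxicity measured by CellTiter-Glo ATP luminescence in the wells also read for beta-lactamase signal. Cells were HRE-bla ME-180 (2,000/well, 0.5% dialyzed FBS), exposed to compounds for 17 h at 37C.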
Assay [2] can be described thus: qHTS assay to identify small molecule agonists of the hypoxia (HIF-1) signaling pathway (AID 1224846; active means well fitted activation curve with a large enough effect in the signal ratio in the repeat runs, not every such curve was filed as active; the % refers to the signal ratio; further: on the % scale 0 is the no-effect control and ±100 the full control effect). Summed up:
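Compounds added to ME-180 cells carrying hypoxia-response-element beta-lactamase reporter (0.5% dialyzed FBS, 5 h preplating), 17 h at 37C; agonist activity detected by CCF4-AM B/G FRET read-out.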

The nature of assay [3]: qHTS assay to identify small molecule agonists of H2AX - cell viability counter screen (AID 1224847; calls by dose curve; further: top concentration of the series differs between compounds; on the % scale 0 is the no-effect control and ±100 the full control effect; nearly all actives have a fitted effect of over 30% in size). Summed up:
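Compounds tested at 15 concentrations were incubated 3 hr at 37C with wild-type CHO-K1 cells; cellular ATP-based luminescence (CellTiter-Glo) indicated viability.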

A short description of assay [4]: qHTS assay to identify small molecule antagonists of the estrogen related receptor (ERR) signaling pathway from Tox21 library (AID 1224848). Further: potency means the concentration at half of the fitted maximal effect; nearly all actives have a fitted effect of over 50% in size. Summed up: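 Compounds dissolved in DMSO are pin-transferred onto ERR reporter cells (2,000 per well) that have settled for 6 h at 37 C. Plates then incubate 18 h at 37 C before ONE-Glo luciferase reagent and a luminescence read 30 min later.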

A short description of assay [5]: qHTS assay to identify small molecule agonists of the estrogen related receptor (ERR) signaling pathway from Tox21 library (AID 1224849; calls by dose curve; further: on the % scale 0 is the no-effect control and ±100 the full control effect; nearly all actives have a fitted effect of over 15% in size). The note with it: ERR reporter cell line, ONE-Glo luciferase, 18 h; at 92.4 µM (top of the series) unless noted. An outline of the steps: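 Luminescent agonist read-out (One-Glo, 30-minute room-temperature incubation) following 18-hour compound treatment at 37 C of the ERR cell line, which had been plated 6 hours before dosing.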

Assay [6] is described as follows: qHTS RealTime-Glo MT Cell Viability Assay in HepG2 cells - 24 hour (AID 1224867). Further: on the % scale 0 is the no-effect control and ±100 the full control effect; nearly all actives have a fitted effect of over 50% in size. An outline of the steps:
(§1)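 Compound treatment began 5 h after plating HepG2 cells (600/well) with NanoLuc luciferase and prosubstrate. Plates stayed at 37 C for 40 h; luminescence was captured at six time points, 0 h through 40 h.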

Assay [7] in a line: A CellTox Green Cytotoxicity Assay to monitor cytotoxicity in HEK293 cells - 0 hour (AID 1224869). Further: on the % scale 0 is the no-effect control and ±100 the full control effect; nearly all actives have a fitted effect of over 50% in size. An outline of the steps:
(§2)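 Fluorescence from a DNA-binding dye excluded by viable cells was measured repeatedly in the same HEK293 wells (600 cells/well) during continuous compound exposure at 37 C. Each assay gives one read point: 0, 8, 16, 24, 32 or 40 h.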

Assay [8] is described as follows: qHTS RealTime-Glo MT Cell Viability Assay in HepG2 cells - 40 hour (AID 1224870). Summed up: (§3)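 HepG2 cells (600/well) mixed with RealTime-Glo MT reagent, settled 5 h at 37 C/5% CO2 before compound addition. Nonlytic NanoLuc luminescence from viable-cell prosubstrate reduction read repeatedly during 40 h treatment at 37 C.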
Assay [9] is described as follows: qHTS RealTime-Glo MT Cell Viability Assay in HepG2 cells - 8 hour (AID 1224873). Further: on the % scale 0 is the no-effect control and ±100 the full control effect; nearly all actives have a fitted effect of over 55% in size. Summed up: as §3
Assay [10] is described as follows: A CellTox Green Cytotoxicity Assay to monitor cytotoxicity in HEK293 cells - 24 hour (AID 1224875). Further: on the % scale 0 is the no-effect control and ±100 the full control effect; nearly all actives have a fitted effect of over 45% in size. Summed up:
as §2

The nature of assay [11]: A CellTox Green Cytotoxicity Assay to monitor cytotoxicity in HepG2 cells - 16 hour (AID 1224876). Further: on the % scale 0 is the no-effect control and ±100 the full control effect; nearly all actives have a fitted effect of over 45% in size. An outline of the steps:
(§4)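 Real-time cytotoxicity: fluorescence of a cell-impermeant cyanine dye binding DNA of dead HepG2 cells, measured repeatedly (0–40 h) during compound exposure at 37 C. Cells seeded 600/well with reagent, dosed after 5 h.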

A short description of assay [12]: qHTS RealTime-Glo MT Cell Viability Assay in HepG2 cells - 32 hour (AID 1224877). Further: on the % scale 0 is the no-effect control and ±100 the full control effect; nearly all actives have a fitted effect of over 55% in size. An outline of the steps:
as §1

Assay [13] can be described thus: A CellTox Green Cytotoxicity Assay to monitor cytotoxicity in HepG2 cells - 24 hour (AID 1224878). Further: on the % scale 0 is the no-effect control and ±100 the full control effect; nearly all actives have a fitted effect of over 45% in size. Summed up:
as §4

Assay [14] can be described thus: A CellTox Green Cytotoxicity Assay to monitor cytotoxicity in HepG2 cells - 40 hour (AID 1224879). Further: on the % scale 0 is the no-effect control and ±100 the full control effect; nearly all actives have a fitted effect of over 40% in size. An outline of the steps:
as §4

Assay [15] in a line: qHTS RealTime-Glo MT Cell Viability Assay in HEK293 cells - 0 hour (AID 1224880). Further: top concentration of the series differs between compounds; on the % scale 0 is the no-effect control and ±100 the full control effect; nearly all actives have a fitted effect of over 45% in size. An outline of the steps: (§5)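 Luminescence, which tracks viable cell number through reduction of the prosubstrate to a NanoLuc substrate, was read over continuous 37 C culture. Cells (600/well) were premixed with reagent and rested 5 h before 23 nL of compound in DMSO was pinned.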
Assay [16] in a line: qHTS RealTime-Glo MT Cell Viability Assay in HEK293 cells - 32 hour (AID 1224868). Summed up: (§6)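 Quantitative high-throughput screen of the Tox21 10K library in HEK293: cells and RealTime-Glo reagents plated together, compound added at 5 h, luminescence monitored through 40 h at 37 C.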
Assay [17] can be described thus: qHTS RealTime-Glo MT Cell Viability Assay in HEK293 cells - 40 hour (AID 1224874). The conditions noted are these: RealTime-Glo luminescence; max response: stronger effect = lower value. Summed up: as §5
A short description of assay [18]: A CellTox Green Cytotoxicity Assay to monitor cytotoxicity in HEK293 cells - 40 hour (AID 1224871). An outline of the steps:
as §2

Assay [19] can be described thus: qHTS RealTime-Glo MT Cell Viability Assay in HEK293 cells - 16 hour (AID 1224872). An outline of the steps: as §6

With `O=C1[C@H]2CCCC[C@H]2C(=O)N1CCCCN1CCN(c2nsc3ccccc23)CC1`, the Potency entry in [1], in assay [2], in assay [3], in [6], in assay [7] and in assay [8] was “inactive” each time. In addition, the Potency entry in assay [9], in assay [10], in assay [11], in assay [12], in assay [13] and in assay [14] was “inactive” in each case. Besides, the Potency entry in [15] was “inactive”. Besides, in assay [4], the Potency was 26.6 µM (active). Also, in assay [5], the activity change, positive = activation was -38.9% [at 42.5 µM].

Consider `COS(=O)(=O)C(F)(F)F`, for which the Potency result in [1], in assay [2], in [3], in assay [6], in assay [16] and in assay [8] was “inactive” each time. The Potency result in assay [9], in assay [11], in [12], in assay [13], in assay [14] and in assay [15] was “inactive” throughout. The max response in assay [17] was 11.7%.

With `NCC(=O)O`, the activity change, negative = cytotoxicity was 0.428% [at 15.8 µM] in [1], 1.04% [at 31.6 µM] in assay [3] and -1.51% [at 15.8 µM] in [15]. Further, the activation in assay [2] was -0.806% [at 15.8 µM]. Further, the activity change, negative = cytotoxic in assay [16] is 7.53% [at 15.8 µM]; in assay [8], 0.792% [at 15.8 µM]; in assay [12], 0.863% [at 15.8 µM]. The cytotoxicity in assay [7] was -0.777% [at 15.8 µM]; in assay [13], 7.92% [at 15.8 µM]. Moreover, the cytotoxicity increase in [18] is 1.17% [at 15.8 µM]; in assay [11], 8.58% [at 15.8 µM]; in assay [14], 1.98% [at 15.8 µM]. Moreover, in [9], the viability change, negative = cytotoxic is 8.37% [at 15.8 µM]. Also, the max response in [17] was 8.51%. Also, the activity change in [10] is -2.36% [at 15.8 µM, stronger effect = higher value].

In the case of `Cc1oc(-c2ccccc2)nc1CCOc1cccc2c1ccn2CCC(=O)O`, the Potency entry in assay [1], in [2], in assay [3], in assay [6], in [16] and in assay [7] was “inactive” each time. Besides, the Potency entry in assay [8], in [18], in assay [9], in [10], in assay [11] and in assay [12] was “inactive” each time. Moreover, the Potency result in assay [13], in assay [14] and in assay [15] was “inactive” in each case. Moreover, the max response in [17] was -19%.

Consider `C=C(C)C(=O)OCCOCC`, for which the Potency entry in [1], in [3], in assay [6], in [16], in assay [7] and in assay [8] was “inactive” in each case. The Potency result in assay [18], in assay [19], in assay [9], in assay [10], in assay [11] and in assay [12] was “inactive” throughout. In addition, the Potency result in assay [13], in assay [14] and in assay [15] was “inactive” each time. Moreover, the max response in [17] is 17.3%.

For `CCN(CC)CCOC(=O)C(Cc1cccc2ccccc12)CC1CCCO1` (stereo not drawn), the Potency result in [1], in [3], in assay [6], in assay [7], in assay [8] and in [9] was “inactive” each time. In addition, the Potency entry in assay [10], in [12], in assay [13] and in assay [14] was “inactive” each time.

On to `CC(C)(C)Cl`, for which the Potency result in assay [1], in assay [2], in [16], in assay [7], in assay [8] and in [18] was “inactive” throughout. The Potency result in [19], in assay [9], in assay [10], in assay [11], in assay [12] and in assay [13] was “inactive” each time. In assay [14], the Potency entry is “inactive”. Besides, in assay [17], the max response is 1.73%.

Turning to `Cc1ccc(N=Nc2c(O)c(C(=O)O)cc3ccccc23)c(S(=O)(=O)O)c1`, the Potency result in [1], in assay [2], in [6], in [16], in [8] and in assay [18] was “inactive” in each case. Moreover, the Potency result in [19], in [9], in assay [10], in assay [11], in [12] and in [13] was “inactive” each time. The Potency result in [14] is “inactive”. In addition, the max response in [17] is 1.56%.
